# Laboratory results reported in PubChem BioAssay (EPA / NIEHS).
# Results filed as inconclusive are left out. Active and inactive are the calls of the source. Rule for the calls, unless noted: active = hit-call score of the fitted dose curve at least 0.9, where 1 is the maximum; inconclusive = response in the unintended direction; inactive = score below 0.9.
# Legend:
# [1] = IUF_NPC1_cytotoxicity_72hr: Cytotoxicity Assessment at 72 hours in the Leibniz Research Institute for Environmental Medicine (IUF) Neural Progenitor Cell Proliferation Assay (NPC1) (AID 2284332);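 note: rising LDH signal means more cytotoxicity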
# Procedure, shortened: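 Single human fetal cortex neural progenitor spheres (GW 16-19, 0.25-0.35 mm) in EGF/FGF proliferation medium were exposed to compound for 72 h at 37C without renewal. Medium LDH release was read as resorufin fluorescence and fitted as gain-of-signal.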
# [2] = CCTE_Mundy_HCI_iCellGluta_NOG_NeuriteCount: CCTE's Neurite Outgrowth Assay in iCellGluta cells for Neurite Count, Mundy Lab (AID 2284342);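 note: chemical exposure about 48 hours starting 2 hours after plating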
# Experimental: CCTE_Mundy_HCI_iCellGluta_NOG is a multiplexed, cell-based-readout assay that uses iCell GlutaNeurons from FUJIFILM Cellular Dynamics, Inc. (FCDI), human glutamatergic enriched neurons derived from induced pluripotent stem (iPS) cells, with measurements taken at 50.33 hours after chemical dosing in a microplate: 96-well plate.CCTE_Mundy_HCI_iCellGluta_NOG_NeuriteCount is one of four components of the CCTE_Mundy_HCI_iCellGluta_NOG assay. It measures neurite outgrowth related to number of neurites using High Content Imaging of fluorescently labelled markers.Data from the assay component CCTE_Mundy_HCI_iCellGluta_NOG_NeuriteCount was analyzed at the endpoint CCTE_Mundy_HCI_iCellGluta_NOG_NeuriteCount in the positive analysis fitting direction relative to DMSO as the negative control and baseline of activity. Using a type of morphology reporter, loss-of-signal activity can be used to understand developmental effects.
# Exposure starts 2 hours post-plating by adding 10 ul of the working solution to 90 ul of media in the wells for a 1/10 dilution. Forty-eight hours after chemical treatment cells are fixed by direct addition of 100 ul of warm (37C) Dulbecco's phosphate buffered saline (DPBS) fixative solution containing 8% paraformaldehyde, 8% sucrose, and 0.1% of 3 mg/ml Hoechst 33342 into each well. Primary antibodies are prepared by dilution in Immunocytochemical Staining Buffer (ISB), 10X Dulbecco's PBS, 0.1% Saponin, 5% Bovine Serum Albumin, 0.5% NaN3 (Sodium Azide) and betaIII-tubulin (rabbit anti-betaIII-tubulin, 1:800) followed by Alexa Fluor-488 secondary (1:500) to label neuronal cell bodies and neurites. A Cellomics ArrayScan VTi HCS Reader is used for automated image acquisition and analysis of neurite outgrowth.
# SERPINA7 (gene 6906) = test: CCTE_GLTED_hTBG: CCTE's human Thyroxine-binding Globulin (TBG) Inhibition Assay, Great Lakes Toxicology and Ecology Division (GLTED) Lab (AID 2284343);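 note: active chemicals lower fluorescence versus DMSO baseline by displacing probe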
# Procedure, shortened: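 Cell-free binding assay in which human TBG is incubated with test chemical for 2 hours and displacement of the fluorescent probe ANSA is read at 380 nm excitation/475 nm emission. Activity is fitted against DMSO as the negative control.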
# [3] = tested on: SRY-box transcription factor 17 (SOX17) Protein Expression, Deisenroth Lab, SOX17 (gene 64321); test: CCTE_Deisenroth_DEVTOX-GLR_legacy_Sox17: (Legacy) CCTE's DevTox GLR-Endo Assay Evaluation of SRY-box transcription factor 17 (SOX17) Protein Expression, Deisenroth Lab (AID 2284341; active = hit-call score of the fitted dose curve at least 0.9, where 1 is the maximum; inactive = score below 0.9); conditions: actives raise or lower the signal
# Procedure, shortened: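 Percent SOX17-positive cells, scored by high-content imaging as mean intensity exceeding pluripotent-control median by 5x BMAD, divided by cell count. Human RUES2-GLR endoderm differentiation, 48 h, two exposures 24 h apart, 1 nM–200 uM; DMSO-referenced bidirectional fitting.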
# [4] = tested on: SRY-box transcription factor 2 (SOX2) Protein Expression, Deisenroth Lab, SOX2 (gene 6657); test: CCTE_Deisenroth_DEVTOX-GLR_legacy_Sox2: (Legacy) CCTE's DevTox GLR-Endo Assay Evaluation of SRY-box transcription factor 2 (SOX2) Protein Expression, Deisenroth Lab (AID 2284346; active = hit-call score of the fitted dose curve at least 0.9, where 1 is the maximum; inactive = score below 0.9)
# Procedure, shortened: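 RUES2-GLR human pluripotent cells seeded 24 h, then differentiated 48 h in defined media with two chemical doses 24 h apart (10-point, 1 nM–200 uM). Fixed, nuclear-stained, imaged; % Sox2+ cells (>5x BMAD over endoderm control median), DMSO-subtracted, fitted upward.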
# [5] = tested on: SRY-box transcription factor 17 (SOX17) Protein Expression, Deisenroth Lab, SOX17 (gene 64321); test: CCTE_Deisenroth_DEVTOX-GLR_Endo_SOX17: CCTE's DevTox GLR-Endo Assay Evaluation of SRY-box transcription factor 17 (SOX17) Protein Expression, Deisenroth Lab (AID 2284413; active = hit-call score of the fitted dose curve at least 0.9, where 1 is the maximum; inactive = score below 0.9)
# Procedure, shortened: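 Endpoint: % change in SOX17+ fraction (SOX17+ cells / cell count) vs 0.2% DMSO solvent control. RUES2-GLR reporter cells, 48 h endoderm differentiation, two doses at 24 h intervals, high-content fluorescence imaging, 5 fields/well.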
# [6] = tested on: Brachyury (BRA) Protein Expression, TBXT (gene 6862); test: CCTE_Deisenroth_DEVTOX-GLR_Endo_BRA: CCTE's DevTox GLR-Endo Assay Evaluation of Brachyury (BRA) Protein Expression, Deisenroth Lab (AID 2284417; active = hit-call score of the fitted dose curve at least 0.9, where 1 is the maximum; inactive = score below 0.9)
# Procedure, shortened: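 Endpoint is the fraction of BRA reporter-positive cells over total nuclei, corrected by subtracting the 0.2% DMSO value. Chemicals (1 nM - 200 uM, 10 points) were dosed twice during 48 h differentiation of RUES2-GLR cells, read by imaging.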
# [7] = CCTE_Deisenroth_DEVTOX-GLR_Endo_CellCount: Viability Assessment in CCTE's DevTox GLR-Endo Assay, Deisenroth Lab (AID 2284420; active = hit-call score of the fitted dose curve at least 0.9, where 1 is the maximum; inactive = score below 0.9)
# Procedure, shortened: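 Human pluripotent RUES2-GLR line; 24 h pre-seed; 48 h endoderm-directed differentiation; 2 doses, q24h; 10 conc., 1 nM - 200 uM; fix + nuclear dye; 5 fields/well imaged; readout = nuclei count, % change vs 0.2% DMSO; n=4.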
# [8] = tested on: SRY-box transcription factor 17 (SOX17) Protein Expression, Deisenroth Lab, SOX17 (gene 64321); test: CCTE_Deisenroth_DEVTOX-GLR_Pluri_SOX17: CCTE's DevTox GLR-Pluri Assay Evaluation of SRY-box transcription factor 17 (SOX17) Protein Expression, Deisenroth Lab (AID 2284427)
# Procedure, shortened: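 Human RUES2-GLR pluripotent line; 24 h seeding, 48 h defined-media differentiation, 2 doses q24h, 10 conc 1 nM - 200 uM. Fix, nuclear stain, image 5 fields/well. Endpoint = %SOX17+ minus 0.2% DMSO; n=4.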
# [9] = tested on: SRY-box transcription factor 2 (SOX2) Protein Expression, Deisenroth Lab, SOX2 (gene 6657); test: CCTE_Deisenroth_DEVTOX-GLR_Pluri_SOX2: CCTE's DevTox GLR-Pluri Assay Evaluation of SRY-box transcription factor 2 (SOX2) Protein Expression, Deisenroth Lab (AID 2284428; active = hit-call score of the fitted dose curve at least 0.9, where 1 is the maximum; inactive = score below 0.9)
# Procedure, shortened: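 Steps: seed RUES2-GLR cells for 24 h; start 48 h differentiation in defined media; dose test chemicals at 0 and 24 h (1 nM–200 uM); fix, stain nuclei, image; compute SOX2+ percentage against 0.2% DMSO wells.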
# [10] = CCTE_Mundy_HCI_iCellGluta_NOG_NeuronCount: CCTE's Neurite Outgrowth Assay in iCellGluta cells for Neuron Count, Mundy Lab (AID 2284340);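 note: cells fixed about 48 h after compound addition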
# Procedure, shortened: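 Neuron count read by automated high-content imaging of Hoechst 33342 and betaIII-tubulin/Alexa Fluor-488 labelling in human iPSC glutamatergic neurons. Activity fitted relative to DMSO.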
# [11] = VALA_MIGHUV1_ScratchOnly_WoundArea: VALA Sciences human Umbilical Vein Endothelial Cell Migration (MIGHUV) Assay, Area of Scratch Wound Inhibited Recovery (AID 2284336)
# Procedure, shortened: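 HUVEC monolayers (9000 cells/well) were scratched after 24 h, dosed within 30 min (six concentrations, triplicate, 0.1% DMSO), allowed 24 h recovery, then fixed. Hoechst-stained nuclei in the wound imaged; cytochalasin D as reference.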
# [12] = VALA_TUBHUV_Agonist_TubuleLength: VALA Sciences human Umbilical Vein Endothelial Tubule Formation (TUBHUV) Agonism Assay (AID 2284337)
# Procedure, shortened: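 HUVEC co-cultured with fibroblasts (1:3) 3 days in 10 ng/ml VEGF, then 3 days with compound plus VEGF; 0.1 % DMSO neutral control. Fixed, nuclear and CD31 stained; tubule length by fluorescence imaging.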
# [13] = VALA_TUBIPS_Agonist_CellCount: Viability Assessment in the VALA Sciences human iPS-derived Endothelial Tubule Formation (TUBIPS) Agonism Assay (AID 2284338)
# [14] = CCTE_Deisenroth_H295R-HTRF_384WELL_ESTRADIOL: CCTE's H295R-HTRF Assay Evaluation of Estradiol Concentration, Deisenroth Lab (AID 2284361; active = hit-call score of the fitted dose curve at least 0.9, where 1 is the maximum; inactive = score below 0.9); conditions: actives raise or lower the signal
# Procedure, shortened: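 H295R cells exposed 48 h to chemicals at 0.001 - 100 uM final (nine points, triplicate); estradiol in conditioned medium measured by HTRF immunoassay, fitted bidirectionally versus DMSO. Viability by CellTiter-Glo on same plates.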
# [15] = CCTE_Deisenroth_H295R-HTRF_384WELL_TESTOSTERONE: CCTE's H295R-HTRF Assay Evaluation of Testosterone Concentration, Deisenroth Lab (AID 2284373; active = hit-call score of the fitted dose curve at least 0.9, where 1 is the maximum; inactive = score below 0.9); conditions: actives raise or lower the signal
# Procedure, shortened: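 Secreted testosterone was quantified by HTRF immunoassay of medium from human adrenocortical H295R cells after 48 h chemical exposure at 0.001–100 uM final. Gain or loss was fitted against DMSO. ATP-based viability was read on matched wells, five experimental replicates.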
# [16] = CCTE_Deisenroth_H295R-HTRF_384WELL_CTOX: Cytotoxicity Assessment in CCTE's H295R-HTRF Assay, Deisenroth Lab (AID 2284380)
# Procedure, shortened: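 H295R adrenocortical carcinoma cells plated 24 h, then exposed 48 h to nine-point series 0.001–100 uM final, triplicate, n=5. ATP measured by CellTiter-Glo 2.0 luminescence on same plates after medium collection; loss versus DMSO.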
smiles,measurement,setting,value
CSC(=O)c1cccc2nnsc12,outcome,[1],inactive
same,outcome,[2],inactive
O=C(O)C1(C(=O)Nc2ccc(Cl)cc2Cl)CC1,AC50,SERPINA7 (gene 6906),66 µM (active)
O=C(c1ccccc1)C1CCCCC1,AC50,SERPINA7 (gene 6906),50 µM (active)
CCN(Cc1c(F)cccc1Cl)c1c([N+](=O)[O-])cc(C(F)(F)F)cc1[N+](=O)[O-],AC50,SERPINA7 (gene 6906),0.62 µM (active)
CCCCC(CC)COC(=O)c1ccccc1C(=O)O (centres undefined),AC50,[3],100 µM (active)
same,AC50,SERPINA7 (gene 6906),18.3 µM (active)
same,outcome,[4],inactive
same,AC50,[5],100 µM (active)
same,AC50,[6],160 µM (active)
same,AC50,[7],109 µM (active)
same,AC50,[8],100 µM (active)
same,AC50,[9],100 µM (active)
C#CCOC(=O)[C@@H](C)Oc1ccc(Oc2ncc(Cl)cc2F)cc1,outcome,[1],inactive
same,outcome,[10],inactive
same,AC50,[2],34 µM (active)
CCCN(CCC)C(=O)SCC,outcome,[1],inactive
same,outcome,[10],inactive
same,outcome,[2],inactive
O=C(O)c1ccccc1,outcome,[1],inactive
CC(C)CCCCCCc1ccc(O)cc1,outcome,[11],inactive
same,outcome,[12],inactive
same,outcome,[13],inactive
same,AC50,SERPINA7 (gene 6906),5.2 µM (active)
CCCN(CCC)c1c([N+](=O)[O-])cc(C(F)(F)F)c(N)c1[N+](=O)[O-],AC50,SERPINA7 (gene 6906),0.322 µM (active)
CC(=O)S[C@@H]1CC2=CC(=O)CC[C@]2(C)[C@H]2CC[C@@]3(C)[C@@H](CC[C@@]34CCC(=O)O4)[C@H]12,outcome,[14],inactive
same,AC50,[15],1.28 µM (active)
same,outcome,[16],inactive
S=C([S-])NCCNC(=S)[S-].[Mn+2],outcome,[1],inactive
CCN(CC)C(=O)c1cccc(C)c1,outcome,[1],inactive
same,outcome,[10],inactive
same,outcome,[2],inactive
C=CCOC(Cn1ccnc1)c1ccc(Cl)cc1Cl (centres undefined),AC50,[14],447 nM (active)
same,AC50,[15],1.87 µM (active)
same,AC50,[16],84.6 µM (active)
O=C(Nc1ccc([N+](=O)[O-])cc1Cl)c1cc(Cl)ccc1O,outcome,SERPINA7 (gene 6906),inactive
CCCCOCCOCCOCc1cc2c(cc1CCC)OCO2,outcome,[14],inactive
same,outcome,[15],inactive
same,outcome,[16],inactive
